Results from PubChem BioAssay.
Active and inactive are the calls of the source.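 Rule for the calls, unless noted: active = inhibition of the reporter signal at or above 50%; inactive = inhibition below 50%.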

Experiments:
[1] = inhibitors of TNFa-induced NFkB p65 translocation, primary screen, imaging, HUVEC, MLSMR starter and 10KST1 sets (AID 438;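 active = inhibition above 20% together with a positive visual image hit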;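 note: compound added about 3h40 before a 20 min TNFalpha stimulation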;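 for inhibition: signal is the nuclear over cytoplasmic p65 intensity ratio per well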); conditions: HUVEC TNFa-induced p65 nuclear translocation; cell count: measured here: nuclei count (cytotoxicity indicator), at 2.08 µM; inhibition: at 2 µM, stronger effect = higher value, 0% TNFa-plus-vehicle, 100% no-TNFa wells
[2] = reduction of polyQ htt aggregates in cells – imaging, exon1htt(103Q)mCFP cells, high-content imaging, primary screen (AID 483;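 active = visual image review flags a hit and inhibition of aggregation exceeds 20%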;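 note: compound exposure lasted 3 days before fixation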;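 for nuclei count: percent of the per-plate median nuclei count of sample wells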); conditions: exon1htt(103Q)mCFP cell line, aggregate imaging, at 2 µM; inhibition of aggregation: stronger effect = higher value; nuclei count: measured here: cell count, toxicity
[3] = endothelial E-selectin expression blockers – imaging, HUVEC, immunofluorescence, MLSMR starter and 10KST1 sets, primary screen (AID 487;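 active = visually confirmed hit in the image check and inhibition above 20%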;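 for inhibition: signal is fraction of cell area covered by stained E-selectin grains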;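 for nuclei count: 100% = median nuclei count of all wells on the same plate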); conditions: HUVEC TNFalpha-induced E-selectin immunofluorescence imaging, at 2 µM; inhibition: stronger effect = higher value; nuclei count: measured here: cell number, toxicity
[4] = molecular target: Voltage-gated potassium channel subunit beta-2 (Rattus norvegicus) (UniProt P62483); assay: inhibitors of rat Kvbeta2 reductase activity – biochemical, NADPH fluorescence, primary screen (AID 622;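 active = fluorescence slope higher than the sample average by over 3 SD, cut at about -0.22 in these data, passing the limit was not always enough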;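 note: slope of raw intensity against log time taken from 70 to 1610 s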); conditions: recombinant KvBeta, 4-cyanobenzaldehyde reduction, at 10 µM, stronger effect = higher value
Voltage-gated potassium channel subunit beta-2 (Rattus norvegicus), sequence (P62483 whole entry, looked up): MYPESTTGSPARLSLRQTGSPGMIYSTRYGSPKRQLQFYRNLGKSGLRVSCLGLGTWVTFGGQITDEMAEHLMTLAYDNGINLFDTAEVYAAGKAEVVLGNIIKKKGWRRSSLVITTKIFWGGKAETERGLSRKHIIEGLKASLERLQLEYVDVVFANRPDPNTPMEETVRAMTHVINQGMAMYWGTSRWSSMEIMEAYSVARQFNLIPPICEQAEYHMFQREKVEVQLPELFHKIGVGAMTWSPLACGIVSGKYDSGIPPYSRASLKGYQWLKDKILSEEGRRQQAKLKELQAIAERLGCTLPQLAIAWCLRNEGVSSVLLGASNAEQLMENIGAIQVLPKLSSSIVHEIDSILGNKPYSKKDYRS

[5] = molecular target: Voltage-gated potassium channel subunit beta-2 (Rattus norvegicus) (UniProt P62483); assay: enhancers of rat Kvbeta2 NADPH turnover – biochemical, NADPH fluorescence, primary screen (AID 623;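 active = NADPH fluorescence slope more negative than the mean of all samples by about 3 SD, 99.7% confidence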;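 note: fluorescence intensity change per second fitted from 20 to 320 s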); conditions: Recombinant KvBeta, NADPH fluorescence decrease slope, 10 min; at 10 µM; stronger effect = lower value
[6] = molecular target: Alpha-2C adrenergic receptor (Homo sapiens) (UniProt P18825); assay: compounds altering alpha2C-coupled GIRK flux – cell-based, HEK293 alpha2C/GIRK1/2, thallium flux, primary screen (AID 624;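 active = fluorescence slope after compound addition differing from the mean of all screened samples at 99.7% confidence, in either direction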;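 note: slope of fluorescence ratio to pre-addition baseline per second over 15 to 24 s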); conditions: thallium flux BTC fluorescence, at 10 µM, actives lie on both sides
Alpha-2C adrenergic receptor (Homo sapiens), sequence (P18825 whole entry, looked up): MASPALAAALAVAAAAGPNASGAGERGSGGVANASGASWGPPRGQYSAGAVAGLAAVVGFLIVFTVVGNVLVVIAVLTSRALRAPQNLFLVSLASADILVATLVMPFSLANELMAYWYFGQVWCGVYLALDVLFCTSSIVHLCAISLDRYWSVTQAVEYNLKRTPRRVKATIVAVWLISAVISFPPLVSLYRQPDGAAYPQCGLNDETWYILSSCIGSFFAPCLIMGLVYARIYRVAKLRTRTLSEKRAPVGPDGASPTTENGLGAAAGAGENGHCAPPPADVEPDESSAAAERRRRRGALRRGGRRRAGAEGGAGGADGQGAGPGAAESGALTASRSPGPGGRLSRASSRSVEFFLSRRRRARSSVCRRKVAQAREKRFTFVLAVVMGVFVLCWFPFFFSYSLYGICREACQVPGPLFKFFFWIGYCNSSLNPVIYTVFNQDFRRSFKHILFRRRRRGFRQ

[7] = blockers of RIG-like receptor reporter activation – cell-based, Sendai virus stimulus, luciferase, 10K MLSCN set, TLR/RLR signaling modifier project, primary screen (AID 602276;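 active = inhibition at or above 50% at 10 µM; inactive = inhibition below 50%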;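 note: firefly luciferase from ISG56 promoter only with Renilla not read in this screen; 0% = Sendai virus plus DMSO and 100% = medium plus DMSO without virus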); conditions: HEK293 RL24 IRF3 luciferase reporter, at 10 µM, stronger effect = higher value
[8] = TLR3 IRF3 reporter activation blockers – cell-based, poly I:C stimulus, luciferase, 10K MLSCN set, primary screen (AID 602277); conditions: HEK293-TLR3 RL24 IRF3 luciferase reporter, at 10 µM, stronger effect = higher value

SMILES | cell count [1] | inhibition [1] | inhibition of aggregation [2] | nuclei count [2] [%] | inhibition [3] | nuclei count [3] [%] | fluorescence slope [4] | NADPH fluorescence slope [5] | slope [6] | inhibition [7] | inhibition [8]
COC(=O)c1cnc2c(C(F)(F)F)cccc2c1OC | 595 | -8.5% (inactive) | -5% (inactive) | 61.8 | -64.2% (inactive) | 84.8 | -0.605 (inactive) | 6.9e-06 (inactive) | 0.0043 (inactive) | 9.38% (inactive) | 10.1% (inactive)
Cc1ccc(C)c(NS(=O)(=O)c2ccc(NC(=O)c3ccco3)cc2)c1 | 476 | 13.3% (inactive) | 4.7% (inactive) | 111 | -15.1% (inactive) | 109 | -0.335 (inactive) | -3.2e-05 (inactive) | 0.00608 (inactive) | 0.316% (inactive) | 11.1% (inactive)
Cc1nc2ccc(S(=O)(=O)NCC(=O)N3CCCCC3)cc2s1 | 277 | -3% (inactive) | 11.4% (inactive) | 79.6 | 27.3% (inactive) | 94.4 | -0.488 (inactive) | -4.1e-05 (inactive) | 0.00708 (inactive) | -10.6% (inactive) | -1.82% (inactive)
COc1ccc(C2c3sc(=O)[nH]c3SC3C4CCC(C4)C23)cc1 (stereo not drawn) | 573 | -7.6% (inactive) | -14% (inactive) | 93.8 | -69.5% (inactive) | 106 | -0.53 (inactive) | 3.9e-05 (inactive) | 0.00413 (inactive) | -5.3% (inactive) | 9.16% (inactive)
O=C(O)c1cccc(NC(=O)C23CC4CC(C2)CC(n2cnc(Cl)n2)(C4)C3)c1 | 571 | -24.4% (inactive) | -15.8% (inactive) | 108 | -14.3% (inactive) | 115 | -0.506 (inactive) | -1.2e-05 (inactive) | 0.00606 (inactive) | 9.34% (inactive) | 17.3% (inactive)
CCOC(=O)Cn1c(CN2CCN(c3cccc(Cl)c3)CC2)nc2c1c(=O)[nH]c(=O)n2C | 669 | 0% (inactive) | -3.2% (inactive) | 111 | 6.7% (inactive) | 120 | -0.583 (inactive) | -1.7e-05 (inactive) | 0.00641 (inactive) | 16.4% (inactive) | 32.5% (inactive)
CC(C)OC(=O)c1ccc(NC(=O)C2C3CC4OC(=O)C2C4C3)cc1 (stereo not drawn) | 324 | -10.5% (inactive) | -9.4% (inactive) | 103 | -115% (inactive) | 151 | -0.327 (inactive) | -6e-05 (inactive) | 0.00657 (inactive) | -44.9% (inactive) | -88.7% (inactive)
COc1ccc(NC(=O)c2cc(C(C)C)on2)c(OC)c1 | 568 | -11.1% (inactive) | 33.2% (inactive) | 100 | 7.6% (inactive) | 107 | -0.576 (inactive) | -1.2e-05 (inactive) | 0.00755 (inactive) | -35.5% (inactive) | -63.9% (inactive)
